AmpC no deterg: blocks E. coli AmpC beta-lactamase in detergent-free assay. P00811. AmpC nitrocefin hydrolysis, absorbance 480 nm, 0.0001% Triton. Potency, µM (top dose mostly 57.1 µM), without a hit: at the highest dose activity change, negative = inhibition, hits mostly inhibitors. 330,000 compounds, 0.52% hits. AID 485341;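 further: plate controls were no compound for no effect and no enzyme for full effect; nearly all actives have a fitted effect of over 20% in size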
Target sequence (P00811 whole entry, looked up): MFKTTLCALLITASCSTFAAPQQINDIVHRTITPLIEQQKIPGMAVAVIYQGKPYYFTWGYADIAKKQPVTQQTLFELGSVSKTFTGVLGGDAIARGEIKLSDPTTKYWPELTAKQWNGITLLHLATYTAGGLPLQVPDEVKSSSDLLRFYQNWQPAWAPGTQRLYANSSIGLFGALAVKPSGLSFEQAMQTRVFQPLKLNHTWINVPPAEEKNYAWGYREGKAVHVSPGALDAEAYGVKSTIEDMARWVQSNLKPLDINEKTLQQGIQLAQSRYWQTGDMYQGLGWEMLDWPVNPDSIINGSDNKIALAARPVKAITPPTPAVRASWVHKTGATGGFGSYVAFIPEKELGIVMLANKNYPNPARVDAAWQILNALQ
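AmpC (5.3 nM in the dispensed reagent) in 20 mM phosphate pH 7.0 with 0.01% (detergent screen) or 0.0001% Triton X-100 was preincubated with compounds for 15 min at room temperature. Nitrocefin was then added from an 800 uM solution, and hydrolysis was followed at 480 nm.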
Sm TGR block: inhibitors of Schistosoma mansoni thioredoxin glutathione reductase. purified TGR, DTNB reduction, TNB absorbance 405 nm. Potency, µM (highest dose often 114 µM), without a hit: top-dose activity change, negative = inhibition, most hits filed as inhibitors. 360,000 compounds, 3% hits; further: nearly all actives have a fitted effect of over 60% in size
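TGR 20 nM + NADPH 100 uM (dispensed conc.), cpd preinc 15 min RT; start with NADPH (500 uM addition) then DTNB (15 mM addition). Kinetic TNB absorbance, 405 nm filter. Four-parameter Hill fit across titration.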
FBPA Giardia inh: Giardia lamblia aldolase inhibition; 290,000 compounds, 0.71% hits; purified Giardia FBPA; AID 2451; Potency, µM (highest dose often 59.6 µM), for inactives: top-dose activity, negative = inhibition, hits mostly inhibitors; A8B2U2; further: nearly all actives have a fitted effect of over 55% in size
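40 nM FBPA preincubated 10 min at RT with compound (up to 57.5 uM final), then substrate plus GAPDH/TPI/NAD/arsenate coupling and diaphorase/resazurin added. Fluorescence read after 20 min at RT, 525/598 nm.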
AmpC inh detg: AmpC beta-lactamase inhibition with detergent present | P00811 | AmpC hydrolysis of nitrocefin, absorbance 480 nm, 0.01% Triton | Potency, µM (series often up to 114 µM), for the others: at the highest dose activity change, negative = inhibition, usual class: inhibitors | 370,000 compounds, 0.041% hits;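 further: 0% = no-compound wells and -100% = no-enzyme wells; nearly all actives have a fitted effect of over 25% in size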
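20 mM phosphate pH 7.0 + 0.01% (detergent screen) or 0.0001% Triton X-100; 5.3 nM AmpC reagent; cpd preinc 15 min RT; nitrocefin (800 uM stock) to start; A480 q20 s × 4 min; Activity was normalised to no-enzyme and no-compound control wells.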
An asterisk follows results filed as active; u = inconclusive; x = not tested or not shown. Shown are actives, neighbours in structure and some others; about 3.6% of the full set was active somewhere. The call rests on the fitted dose curve; in most records, active means well fitted curve in the direction sought with a large enough effect; inconclusive means small, poorly fitted or top-dose-only effect, or another doubt; inactive means no such curve, though single readings can be large; an effect the other way counts as inactive or inconclusive. Unless noted, on the % scale 0 is the no-effect control and ±100 the full control effect; potency means the concentration at half of the fitted maximal effect.

SMILES | AmpC no deterg | Sm TGR block | FBPA Giardia inh | AmpC inh detg
O=C(Nc1cc(Sc2nc3ccccc3s2)cc([N+](=O)[O-])c1)c1ccccc1 | 13µM* | 2% | -5% | -14%
N#CCCn1cc(C=O)c(-c2cccs2)n1 | -5% | -16% | 0% | 1%
Oc1ccc(NCc2ccc(OCc3ccccc3Cl)cc2)cc1 | x | 35µM* | x | 15%
CCC(C)(C)n1nnnc1C(c1cc2cc(C)cc(C)c2[nH]c1=O)N1CCN(C(=O)c2ccco2)CC1 (stereo unspecified) | 36% | 18µM* | 0% | -1%
Cc1ccc(C(CC(=O)N2CCOCC2)c2ccco2)cc1 (stereo unspecified) | 43% | 28µM* | 3% | -17%
Cc1ccc(S(=O)(=O)N2CCC(C(=O)N[C@@H](Cc3ccccc3)C(=O)O)CC2)cc1 | -12% | 79µM* | 25% | -6%
Oc1ccc(/C=N/NC(=S)Nc2cccnc2)c(O)c1O | -48% | 10µM* | 7.1µM* | -15%
Cc1ccc(OCC(=O)NNC(=O)C(=O)N2CCCC2)c(C)c1 | -18% | 0% | 3% | -3%
COC(=O)c1cc(S(=O)(=O)N2CCOCC2)c(Cl)cc1N1CCOCC1 | 0% | 22% | 3% | 1%
Cc1cc(C)cc(NC(=O)Cc2noc3ccccc23)c1 | x | -11% | x | 1%
COc1ccc(S(=O)(=O)N2CCCN(C)CC2)cc1 | -12% | 40µM* | 1% | 1%
Cc1ccc([N+](=O)[O-])c2c1C(N1CCCC1)C(C)(C)O2 (stereo unspecified) | 68% | 56µM* | -6% | u
O=C(O)Cn1nc(-c2ccccc2)oc1=O | 3% | 4% | 2% | 2%
O=C(Nc1ccc2c(c1)OCO2)NC1(C(F)(F)F)Oc2ccccc2O1 | -35% | 35µM* | u | u
CCCCn1cnc2c([nH]c3ccccc32)c1=O | -27% | 5% | 0% | 1%
CCN1CCN(C(=O)/C=C/c2ccc(C)o2)CC1 | 7% | u | -18% | u
O=C(NCc1ccco1)/C(=C\c1ccc(F)cc1)NC(=O)c1ccco1 | -20% | 32µM* | 19% | 1%
Cc1ccc2cc(C#N)c(N3CCCC3)nc2c1C | -38% | 20µM* | -16% | u
C=C(C=O)CC1CC(O)[C@]2(C)OC3CC4OC5C[C@]6(C)O[C@]7(C)CCC8OC9C[C@]%10(C)OC%11C(C)=CC(=O)OC%11CC%10OC9C[C@@H](C)C8OC7CC6O[C@]5(C)CC5OC5C4OC3CC2O1 (stereo partly specified) | 142% | 11µM* | -3% | 3%
CC(C)C[C@H](NC(=O)OC(C)(C)C)c1nnc(SCc2ccccc2)o1 | 25% | -8% | -3% | -1%
CCOC(=O)c1c(C)oc2c1C(=O)c1ccccc1C2=O | -23% | -19% | u | -11%
CCN(CC)c1ccc(NC(=S)NC(=O)c2cccs2)cc1 | -57% | 8.9µM* | -7% | 3%
Cc1noc(NS(=O)(=O)c2ccc(NC(=O)c3cccc(S(=O)(=O)Nc4ccccc4F)c3)cc2)c1C | -30% | x | x | x
COc1ccc(C2=NN(CCC(=O)NCc3cccs3)C(=O)CC2)cc1 | -15% | -3% | 4% | 7%
C[C@H](NC(=O)OC(C)(C)C)c1nnc(SCc2c(F)cccc2Cl)o1 | x | 5% | x | 6%
SMILES | AmpC no deterg | Sm TGR block | FBPA Giardia inh | AmpC inh detg
Cc1cc(N2C(=O)C(O)=C(C(=O)c3cc4ccccc4o3)C2c2cccs2)no1 (stereo unspecified) | -54% | 56µM* | x | 7%
COC(=O)c1ccc(-n2c(C)cc(C(=O)CCl)c2C)cc1 | -21% | 4.5µM* | 8% | -1%
COc1ccc2c(c1)CC1(CN2C)C(=O)NC(=O)N(CCc2ccccc2)C1=O (stereo unspecified) | -37% | 40µM* | 7% | -12%
COC(=O)C1=C(C)NC(C)=C(C(=O)OC)C1c1ccc(-c2cccc(Cl)c2Cl)o1 | -57% | u | 0% | 7%
O=C(CNC(=O)c1ccccc1O)N/N=C/c1cc(Br)ccc1OC(=O)/C=C/c1ccco1 | 3.2µM* | u | 1% | -14%
CC1(C)CC(=O)C2=C(C1)N(c1cccc(O)c1)C1=C(C2)C(=O)CC(C)(C)C1 | -44% | 32µM* | u | 0%
O=C(CC(C(=O)O)c1cccc(Cl)c1)c1ccccc1 (stereo unspecified) | -38% | 5% | -5% | -7%
CCC1CCCCN1C(=O)CCNS(=O)(=O)c1ccc2c(c1)oc(=O)n2C (stereo unspecified) | -1% | 0% | x | 4%
O=[N+]([O-])c1cccc(N(CC(O)CN2CCCCC2)S(=O)(=O)c2ccccc2)c1 (stereo unspecified) | -4% | -11% | -1% | -5%
COc1cc(C2CC(=O)N3CN(c4ccccc4C)CSC3=C2C#N)cc(OC)c1OC (stereo unspecified) | 29% | u | 4.5µM* | -6%
CC[C@@H](C)[C@H](NC(=O)OCc1ccccc1)c1nnc([C@@H](NC(=O)OCc2ccccc2)[C@@H](C)CC)o1 | -32% | 11% | 5% | -6%
COCCOC(=O)c1c(NC(=O)CN2CCCc3ccccc32)sc(C(N)=O)c1C | 148% | 5% | 0% | -12%

Screening data deposited in PubChem BioAssay by National Center for Advancing Translational Sciences (NCATS).
